Source: PubChem
Rows were chosen to be rich in hits. Some 10% of all compounds tested hit in one or more screens of this group.
CtBP-E1A blk: qHTS Assay for Inhibitors of the CtBP/E1A Interaction; AlphaScreen GST-E1A/His-CtBP binding, 1536-well; active compounds read low; activity change, % (no concentration beside the values); 340,000 tested, 0.49% active; AID 651724, 2012; in the data active means activity change below about -65%; inconclusive means mostly about -30% to -63%; further: on the % scale 0 is the no-effect control and ±100 the full control effect
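Protein mix (5X: 125 nM each GST-E1A, His-CtBP) was incubated with pinned compound 2 h at 37 deg C in dark, in 50 mM Tris pH 8.0 buffer with 300 mM NaCl. Glutathione donor and nickel acceptor beads followed; AlphaScreen signal read after 1 h.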
HP1b chromo inh: HTS for Inhibitors of HP1-beta Chromodomain Interactions with Methylated Histone Tails | Chromobox protein homolog 1 (Homo sapiens), P83916 | AlphaScreen HP1-beta / biotin-H3K9me3 peptide binding | Potency, µM (doses to about 114 µM), inactives show at the highest dose activity change, negative = inhibition, actives largely listed as inhibitors | 390,000 tested, 0.56% active | AID 540317, 2011; further: potency means the concentration at half of the fitted maximal effect; nearly all actives have a fitted effect of over 70% in size
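HP1-beta protein (50 nM final) preincubated 30 min at room temperature with biotinylated H3(1-18)K9me3 peptide (50 nM) in PBS pH 7.4, 0.01% Tween-20, then compound added for 30 min. AlphaScreen streptavidin donor/nickel chelate acceptor beads (10 ug/mL final), 30 min dark, luminescence read.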
G9a inh: qHTS Assay for Inhibitors of Histone Lysine Methyltransferase G9a; Potency, µM (highest dose often 102 µM), inactives show at the highest dose activity, negative = inhibition, actives largely listed as inhibitors; 350,000 tested, 8.8% active; G9a H3K9 monomethylation, AlphaScreen, 2 h; AID 504332, 2011; Histone-lysine N-methyltransferase EHMT2 (Homo sapiens), Q96KQ7; further: potency means the concentration at half of the fitted maximal effect; on the % scale 0 is the no-effect control and ±100 the full control effect; nearly all actives have a fitted effect of over 75% in size
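Chemiluminescent proximity detection of H3K9 monomethylation, read after 10 min bead incubation in the dark. Reaction: 20 nM G9a, 500 nM biotin-H3K9 peptide, 20 uM SAM cofactor, 2 h, room temperature, following 15 min enzyme-compound preincubation.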
JMJD2A Tudor: qHTS Assay for Inhibitors of JMJD2A-Tudor Domain | Lysine-specific demethylase 4A (Homo sapiens), O75164 | AlphaScreen JMJD2A-Tudor / H3K4me3 peptide binding | Potency, µM (top dose mostly 114 µM), inactives show top-dose activity change, negative = inhibition, actives largely listed as inhibitors | 390,000 tested, 4.4% active; further: potency means the concentration at half of the fitted maximal effect; on the % scale 0 is the no-effect control and ±100 the full control effect; nearly all actives have a fitted effect of over 50% in size
BAZ2B block: qHTS Assay for Inhibitors of BAZ2B | Bromodomain adjacent to zinc finger domain protein 2B (Homo sapiens), Q9UIF8 | AlphaScreen BAZ2B-H3K14Ac peptide displacement | Potency, µM (doses to about 114 µM), for inactives: at the top dose activity change, negative = inhibition, actives largely listed as inhibitors | 360,000 tested, 4.4% active | AID 504333, 2011; further: potency means the concentration at half of the fitted maximal effect; on the % scale 0 is the no-effect control and ±100 the full control effect; nearly all actives have a fitted effect of over 60% in size
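In this displacement format the biotinylated H3(5-23) peptide acetylated at Lys14 serves as ligand at 50 nM, with BAZ2B at 50 nM in PBS pH 7.4 containing 0.01% Tween-20. Donor and acceptor beads are 10 ug/mL final.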
Six1-Eya2 inh: qHTS Assay for Inhibitors of the Six1/Eya2 Interaction; AlphaScreen GST-Six1/His-Eya2 binding, biochemical; active compounds read low; 360,000 tested, 0.56% active; AID 651725, 2012; activity change, % (test concentration not listed); Homeobox protein SIX1 (Homo sapiens) + Protein phosphatase EYA2 (Homo sapiens), …; in the data active means activity change below about -65%; inconclusive means mostly about -30% to -63%; further: on the % scale 0 is the no-effect control and ±100 the full control effect
Target sequence (O00167 whole entry, looked up): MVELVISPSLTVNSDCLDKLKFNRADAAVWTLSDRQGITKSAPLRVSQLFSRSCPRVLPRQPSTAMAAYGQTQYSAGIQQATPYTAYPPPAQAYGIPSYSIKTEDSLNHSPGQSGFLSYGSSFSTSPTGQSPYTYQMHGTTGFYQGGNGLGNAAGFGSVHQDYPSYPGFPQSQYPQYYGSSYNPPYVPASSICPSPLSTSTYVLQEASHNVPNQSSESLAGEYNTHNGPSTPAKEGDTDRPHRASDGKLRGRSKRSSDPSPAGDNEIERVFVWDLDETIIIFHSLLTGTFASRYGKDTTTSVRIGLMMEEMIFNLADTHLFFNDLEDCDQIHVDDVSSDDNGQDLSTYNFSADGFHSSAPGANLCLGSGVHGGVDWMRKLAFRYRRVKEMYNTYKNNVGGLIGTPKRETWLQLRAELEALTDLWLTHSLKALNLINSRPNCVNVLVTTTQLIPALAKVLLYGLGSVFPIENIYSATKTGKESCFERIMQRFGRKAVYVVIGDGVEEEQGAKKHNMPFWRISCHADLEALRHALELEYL
Target sequence (Q15475 whole entry, looked up): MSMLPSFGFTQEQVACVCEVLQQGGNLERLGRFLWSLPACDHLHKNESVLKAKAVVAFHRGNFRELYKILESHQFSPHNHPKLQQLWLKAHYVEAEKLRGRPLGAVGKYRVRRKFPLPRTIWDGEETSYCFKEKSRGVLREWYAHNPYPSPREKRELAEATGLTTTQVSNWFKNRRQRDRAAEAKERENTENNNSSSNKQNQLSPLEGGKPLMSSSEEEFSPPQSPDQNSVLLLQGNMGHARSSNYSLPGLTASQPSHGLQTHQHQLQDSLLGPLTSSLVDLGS
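Compounds are tested against tagged Six1 and Eya2 proteins bridged by glutathione donor and nickel acceptor beads; after a one-hour incubation at 37 °C without light, AlphaScreen emission is recorded.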
Active calls of the source: *; ? = inconclusive; / = not tested or not shown; ! = not confirmed by another sample; [ ] = remark or other dose. Unless noted, the call rests on the fitted dose curve; in most records, active means well fitted inhibition curve with a large enough effect; inconclusive means small, poorly fitted or top-dose-only effect; inactive means no such curve, though single readings can be large or run the other way.

SMILES	CtBP-E1A blk	HP1b chromo inh	G9a inh	JMJD2A Tudor	BAZ2B block	Six1-Eya2 inh
COC(=O)c1cc(NCc2ccccc2F)ccc1N1CCOCC1	-13.9	8.5%	44.7µM*	-24.5%	-12.1%	-9.3
Cc1c(-n2cc(C(=O)O)c(=O)c3cc(F)c(N4CCCC(O)C4)c(F)c32)c(=O)n(-c2ccccc2)n1C (stereo not given)	-1.2	47.6%	8.3%	-2.1%	1.3%	-0.6
CCCOC(=O)c1cccc(Nc2nc(-c3cccnc3)nc3ccccc23)c1	-8.3	47.6%	?	-7.7%	-9.5%	-6.2
CCc1nc(C)ccc1OCC(=O)N1CCc2c([nH]c3ccccc23)C1c1ccccn1 (stereo not given)	6.0	10.4%	-5.3%	?	-13.1%	-12.2
COc1ccc2nc3cc(Cl)ccc3c(Nc3cc(C(C)C)c(O)cc3C)c2c1	-29.0	-32.9%	-25.6%[59 µM]	?	?	-25.2
Cc1cccc(N=Nc2cn[nH]c2-c2ccco2)c1	/	?	?	-10.5%[11.4 µM]	20µM*	-10.7
O=C(CSc1ccc2nnc(-c3ccc(F)cc3)n2n1)NCc1ccco1	-1.0	22.4%	8.91µM*	-13.3%	11.9%	-6.1
CC(=O)N1CC(C(=O)Nc2ccc3c(c2)OCO3)Oc2ccccc21 (stereo not given)	-1.5	?	/	?	/	-9.1
Cc1ccc(NS(=O)(=O)c2ccc(Br)s2)nc1	2.3	-14.5%	39.8µM*	-19.7%	-31.0%	-2.0
COc1ccc(NCc2cc3ccc(OC)cc3n(CC(=O)Nc3ccc(C)c(C)c3)c2=O)cc1	/	0.2%	-6.0%[59 µM]	-34.8%	-18.0%	/
COc1ccc(-c2csc(NC(=O)CC(NC(C)=O)c3ccccc3)n2)cc1OC (stereo not given)	?	25.9%	25.1µM*	-20.7%	79.4µM*	?
CN(C(=O)c1cccc(NC(=O)Cc2cccc(NC(=O)C3CCCN(C(=O)C4CCCC4)C3)c2)c1)C1CC1 (stereo not given)	3.8	36.1%	/	-7.5%	/	-1.0
COc1cc(CNc2ccc3[nH]c(=O)[nH]c3c2)ccc1OCc1ccc(F)cc1	-1.9	21.6%	?	-6.3%	-25.6%	-12.3
CN(C)CC(C)(C)CNS(=O)(=O)c1ccc(Cl)c(Cl)c1	-1.3	-11.0%	?	17.8µM*!	?	5.3
CC/C(=N\NC(=O)c1ccc(N(C)C)cc1)c1ccccc1	1.8	-2.1%	28.2µM*	?	-8.9%	3.0
COc1ccc(OC)c(NC(=O)c2cc3c(n(-c4ccc(Cl)cc4)c2=O)CC(C)(C)CC3=O)c1	/	13.2%	0.3%[59 µM]	-5.9%	1.6%	/
O=C(Nc1ccc(S(=O)(=O)Nc2nccs2)cc1)c1nn(-c2ccccc2)ccc1=O	/	50.6%	22.4µM*	10.9%	?	-20.0
CCCCCCCCCCCCCCCC(=O)C1=C(O)C(CO)OC1=O (stereo not given)	/	/	10µM*	/	/	/
CC(C)(C)c1ccc(O)c(/C=N\O)c1	2.8	29.9%	29.2%[59 µM]	?	-6.9%	1.9
C#CCOCCOCCOCCNc1nc(N2CCN(C(=O)CCCCCCCCCCNC(=O)Cn3cc(C[C@@H](C)O)nn3)CC2)nc(N2CCN(C(=O)CCCCCCCCCCNC(=O)[C@H](CCCCN)n3cc(C[C@@H](C)CC)nn3)CC2)n1	-16.3	?	-49.1%[12.7 µM]	79.4µM*	?	-21.2
O=[N+]([O-])c1ccc(N/N=C/c2ccc(O)c(O)c2O)c(S(=O)(=O)N2CCOCC2)c1	-18.8	20µM*	/	44.7µM*	31.6µM*	-21.5
Cc1cc(C)nc(SCCS(=O)(=O)Cc2ccccc2)n1	2.1	28.1%	-1.2%[12.7 µM]	-11.6%	4.9%	3.4
CC12CC[C@@H]3c4ccc(OS(=O)(=O)O)cc4CC[C@H]3C1CCC2=O (stereo not given in full)	/	/	14.4%[21.5 µM]	/	/	/
CCOC(=O)C1CCN(c2cc3c(cc2NC(=O)c2ccccc2Br)n(C)c(=O)n3C)CC1	-10.5	5.2%	/	?	50.1µM*	2.7
O=C(O)CCCN1C(=O)/C(=C\c2ccc(-c3nc4ccccc4s3)o2)SC1=S	?	17.8µM*	/	-31.6%[11.4 µM]	7.94µM*	?
SMILES	CtBP-E1A blk	HP1b chromo inh	G9a inh	JMJD2A Tudor	BAZ2B block	Six1-Eya2 inh
COC(=O)c1c(C)oc2ccc(N(C(=O)c3ccncc3)S(=O)(=O)c3cc(C)c(C)cc3C)cc12	/	12.3%	10µM*	-30.8%	-25.9%	/
COC1=CC(=O)OC(c2ccccc2)C1 (stereo not given)	11.6	/	/	/	/	11.1
COC(=O)c1cc(S(=O)(=O)N2CCN(c3ccc(C)cc3C)CC2)cn1C	/	-21.0%	-22.1%[59 µM]	-26.4%	-9.8%	/
COc1ccc2nc(N(Cc3cccnc3)C(=O)c3ccc(Cl)cc3)sc2c1	/	9.3%	8.4%[59 µM]	-12.7%	-2.6%	/
COc1ccc(-c2c3c(=O)n(C)c(=O)n(C)c3c3c(-c4cccc(C)c4)nc4ccccc4n23)cc1	/	26.7%	?	-24.4%	-20.2%	/
CCOC(=O)c1cc(S(=O)(=O)N2CCN(c3cccc(C)c3C)CC2)[nH]n1	/	-2.1%[57 µM]	10µM*	-30.7%	?	/
Cc1ccc(C(=O)COC(=O)c2cc(=O)[nH]c3ccccc23)cc1C	4.4	?	28.2µM*	-33.0%	50.1µM*	8.1
CCN(CC)c1ccc(C(=C2C=CC(=[N+](CC)CC)C=C2)c2ccc(S(=O)(=O)O)cc2S(=O)(=O)[O-])cc1	?	22.4µM*	/	?	/	?
Cc1ccc(S(=O)(=O)N(CC(=O)N(C(C)C)C(C)C)C(=O)N2CCN(C)CC2)cc1	4.9	82.7%	-11.2%	-6.1%	4.8%	-0.3
O=C(c1ccoc1)N1CCCC(Nc2ccc(F)c(F)c2)C1 (stereo not given)	0.6	28.8%	0.4%	-19.7%	-11.6%	-0.8
CC(C)(C)S(=O)N1Cc2cc(C(=O)NCc3ccc(Oc4ccccc4)cc3)nc(-c3cccc(-c4cc5ccccc5o4)c3)c2[C@@H]1CCO (stereo not given in full)	-0.7	/	/	/	/	-8.3
Cc1noc(C)c1S(=O)(=O)NCc1ccc2c(c1)OCO2	2.6	30.9%	11.0%	-6.3%	-0.7%	9.7
O=C(OC(C(=O)NCc1cccs1)c1ccccn1)c1cccs1 (stereo not given)	0.9	13.1%	?	-11.3%	56.2µM*	2.8
CCNc1ncc2nc(-c3ccc(F)cc3)c(=O)n(CCOC)c2n1	/	/	-0.7%[0.501 µM]	/	/	/
CCCC(=O)NC(c1ccc(N(C)C)cc1)c1ccc2cccnc2c1O (stereo not given)	-91.7*	-17.3%	3.8%[59 µM]	22.4µM*	7.1%[0.457 µM]	-69.4*
CC(C)CC(=O)Nc1nnc2n1CCS2	/	11.7%[57 µM]	?	-23.9%	-1.9%	/
Cc1cc(C)c(NC(=O)C(C)n2c(=O)cc(-c3ccccc3)c3c(C)nn(C)c32)c(C)c1 (stereo not given)	/	70.3%	4.2%[59 µM]	-13.3%	1.1%	/
O=C(O)CCCNC(=O)CC1S/C(=N/N=C/c2ccccc2O)NC1=O (stereo not given)	-23.4	31.1%	0.5%	-23.1%	50.1µM*	-7.0
Cc1ccc(O)c(CN(C)Cc2cc(C)ccc2O)c1	7.4	-5.3%	/	?	/	-9.2
